In PubChem BioAssay AID1863 (Southern Research Specialized Biocontainment Screening …, 2009):
Hit rate of the full screen: of about 300,000 compounds, about 480 (0.16%) were called active.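 Rule for the calls: active = inhibition over 29.93%, a cutoff 3 SD above the screen mean, later confirmed by dose response; inconclusive = inhibition over 29.93% but no dose response follow-up; inactive = inhibition at most 29.93% or unconfirmed.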 These entries were drawn from the full list. Results with a measured potency or affinity are listed apart.

Test: PhoP-dependent GFP reporter repression – Salmonella Typhimurium, primary screen (AID 1863);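 note: 0% = low Mg2+ inducing control and 100% = high Mg2+ repressing control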
Conditions: S. Typhimurium PhoP-regulated promoter GFP reporter, 4 h; at 50 µM; active compounds read high

inhibition, inactive:
COc1ccc(S(=O)(=O)N2CCCCCC2)cc1N(C)S(=O)(=O)c1ccc(C)cc1 -9.69%
CCCC(=O)N(c1ccc(OCC)cc1)C1C=CS(=O)(=O)C1 (configuration not stated) -5.2%
CCOC(=O)c1cn(C2CC2)c2c(F)c(F)c(F)cc2c1=O -6.9%
C[C@@H]1CN(c2c(F)c(N)c3c(=O)c(C(=O)O)cn(C4CC4)c3c2F)C[C@H](C)N1 -7.7%
COC(=O)C(c1cc(OC)c(O)c(OC)c1)(N1CCNC(C)C1)C(F)(F)F (configuration not stated) 1.17%
O=C(O)c1cn(C2CCCCC2)c2ccccc2c1=O -3.48%
COC(=O)c1ccc(NC(=O)C(OC)c2ccccc2)cc1 (configuration not stated) 5.34%
O=C(NNC(=O)c1ccccc1OCc1ccc(F)cc1)c1ccccc1O 1.71%
COc1cccc(Oc2ccc(S(=O)(=O)N3CCCC3)cc2[N+](=O)[O-])c1 -0.65%
COc1ccc([C@@H]2[C@@H]3C(=O)N(C(C)(C)C)C(=O)[C@@H]3[C@]3(Cc4ccccc4)C(=O)N(c4ccccc4)C(=O)N23)cc1 6.74%
O=C(COc1ccccc1F)NNC(=O)c1ccc2c(=O)n3c(nc2c1)CCC3 -5.21%
CC(CN1CCCCC1)OC(=O)C(C)(c1ccccc1)c1ccccc1 (configuration not stated) -9.7%
O=S(=O)(NCC1CCCO1)c1ccc(S(=O)(=O)N(Cc2ccc(F)cc2)Cc2ccco2)cc1 (configuration not stated) 2.4%
CCCC(=O)Nc1c2c(nc3ccccc13)N(c1ccccc1)CC2 -4.18%
CCN(CCCCN1C(=O)c2ccccc2C1=O)c1ccc2c(c1)C(=O)N(C)C2=O -8.03%
COc1ccc(-c2cc3ccccc3n2CC(O)Cn2nc(C)cc2C)cc1 (configuration not stated) 1.53%
O=C(O)c1cn(-c2ccc(F)cc2)c2cc(Cl)c(F)cc2c1=O 5.58%
O=C(O)c1cn(-c2ccc(N3CCCC3)c(F)c2)c2c(F)c(F)c(F)cc2c1=O -6.63%
O=C(/C=C/c1ccc([N+](=O)[O-])cc1)NCCc1ccccc1 6.48%
O=c1cc(N2CCN(c3ccccc3F)CC2)[nH]c(=O)n1-c1ccc(Br)cc1 -3.95%
C/C(=N\Nc1ncc(Cl)cc1Cl)c1ccccn1 9.66%
Cc1sc2ncnc(Nc3ccccc3)c2c1C 8.39%
Cc1sc2ncnc(N/N=C/c3ccc(O)cc3)c2c1C 11.1%
Cc1sc2ncnc(N/N=C/c3cccc(O)c3)c2c1C -0.11%
C=CCN(c1ccc(C(=O)NCCCn2ccnc2)cc1)S(C)(=O)=O 0.81%
Cc1ccc2c(=O)c(C(=O)c3ccc(F)cc3)cn(CC(=O)NCc3ccco3)c2n1 -4.56%
CCOC(=O)c1c(NC(=O)COC(=O)c2ccccn2)sc(C(=O)N(C)C)c1C 2.57%
C/C(=N\NC(=O)c1ccccc1Cl)c1ccccn1 5.97%
C/C(=N\NC(=O)c1cc(Br)ccc1O)c1ccccn1 3.69%
COc1ccc(CC(=S)NCCc2ccccc2)cc1 -4.36%
O=C(NC1CCCC1)C(c1ccccn1)N(Cc1ccc(F)cc1)C(=O)c1csnn1 (configuration not stated) 0.43%
CCCCCCSc1cc(-c2nc3ccc(Cl)cn3c2NCCCC)ccc1OC -3.84%
COc1cc2ccc3c(CCN(C)C)cc(OC)c(OC)c3c2cc1OC -2.35%
CCCCn1nnnc1NCc1cc(OC)c(OC)cc1OC 35.9%
CC(=O)Oc1ccc(OC(C)=O)c(SCCCCCCl)c1 -1.06%
O=C(Nc1ccc(S(=O)(=O)N2CCc3ccccc3C2)cc1)C1CCCO1 (configuration not stated) 13.2%
CCCCCn1c(CCNC(=O)c2cccs2)nc2ccccc21 11.2%
COc1ccccc1C(=O)OCc1ccc2sc(C)nc2c1 5.75%
C=CCNc1nc(Cl)nc(Nc2ccc([N+](=O)[O-])cc2)n1 13.8%
CC(C)c1cc(=O)n2[nH]c(SCc3ccccc3Cl)nc2n1 -7.54%
CCCOc1ccc(C(=O)NCCC(=O)NCCCC(=O)O)cc1 8.01%
CN(C)C/C(Cl)=C(\Cl)c1ccccc1 4.69%
NC(=O)c1c(NC(=O)c2ccc([N+](=O)[O-])o2)sc2c1CCCC2 -3.86%
COC(=O)c1c(NC(=O)c2ccco2)sc2c1CCN(C(C)C)C2 3.8%
CN1CCc2c(sc(NC(=O)c3ccco3)c2C(N)=O)C1 -4.37%
CC(C)N1CCc2c(sc(NC(=O)c3ccc([N+](=O)[O-])o3)c2C(N)=O)C1 18%
CC(C)(C)c1ccc(C(=O)N2CCN(C(=O)c3ccco3)CC2)cc1 1.4%
Cc1nn(-c2ccccc2)c(N2CCCC2)c1C=O -1.38%
O=S(=O)(c1ccccc1)c1nc(-c2ccco2)oc1NCCCn1ccnc1 5.16%
CC(C)N(C(=O)COC(=O)[C@@H]1CC(O)CN1S(=O)(=O)c1ccc(C(C)(C)C)cc1)C(C)C (some centres not stated) 0.76%
CC(=O)C[C@H]1c2cc(C(F)(F)F)ccc2S(=O)(=O)N1c1ccc(N(C)C)cc1 -9.83%
Cc1c(N2C(=O)c3ccc(Br)cc3C2=O)c(=O)n(-c2ccccc2)n1C 2.78%
CCCCCCn1cc(C(=O)O)c(=O)c2cc(F)c(N3CCN(C(=O)OCC)CC3)cc21 5.63%
CCn1cc(C(=O)O)c(=O)c2cnc(N3CCN(C(=S)Nc4ccccc4)CC3)nc21 5.11%
CCCCCCCCC(=O)N1CCN(c2cc3c(cc2F)c(=O)c(C(=O)O)cn3CC)CC1 1.94%
C=CCNC(=S)N1CCN(c2ncc3c(=O)c(C(=O)O)cn(CC)c3n2)CC1 14%
CCOC(=O)c1cn(CC)c2cc(N3CCN(C)CC3)c(F)cc2c1=O 0.76%
CCCCCCCC(=O)N1CCN(c2cc3c(cc2F)c(=O)c(C(=O)O)cn3CC)CC1 9.66%
O=C(N/N=C1\CC2CC=CC12)c1ccccc1Cl (configuration not stated) -4.57%
CC1(C)C(=O)Nc2ccccc2N1C(=O)c1ccc([N+](=O)[O-])cc1 7.48%
CCS(=O)(=O)N1CCCC(C(=O)NCC2CCCO2)C1 (configuration not stated) 9.13%
COCCn1c(SCc2nnc(-c3ccccc3)o2)nc2sc3c(c2c1=O)CCC3 1.92%
O=C(NCc1cccnc1)/C(=C/c1ccco1)NC(=O)c1ccccc1 -2.07%
CCOc1ccc(C(=O)OCC(=O)NCCCc2ccccc2)cc1 -6.34%
COCCN1C=C2C(=O)C(C)(OC(=O)C3CCCC3)C(=O)C(c3ccccc3)=C2C=C1CCCC(=O)OC (configuration not stated) 0.275%
O=C(c1ccc(NS(=O)(=O)c2ccc3c(c2)OCCO3)cc1)N1CCCCC1 -6.01%
Cn1cc(S(=O)(=O)NC2CCCCC2)c(=O)n(C)c1=O -6.38%
Cc1cc(C)nc(/N=C(\N)N(Cc2ccccc2)Cc2ccccc2)n1 -3.9%
COc1ccc(/C=N/NS(=O)(=O)c2ccc(C)cc2)cc1OC(=O)c1ccccc1 -3.56%
CCCCCCn1cc(C(=O)O)c(=O)c2cc(F)c(N3CCN(C)CC3)cc21 -2.32%
O=C(O)c1cn(C2CC2)c2cc(N3CCN(S(=O)(=O)c4ccc5c(c4)OCCO5)CC3)c(F)cc2c1=O 28.5%
CCN(C(=O)COC(=O)c1ccc(C)c(S(=O)(=O)N2CCCCC2)c1)C1CCS(=O)(=O)C1 (configuration not stated) -0.22%
CC(Oc1ccccc1)C(=O)N=C1SC2CS(=O)(=O)CC2N1c1cccc(F)c1 (configuration not stated) -0.94%
COc1ccc(S(=O)(=O)N(C)c2ccc(C(=O)NCC3CCCO3)cc2)cc1 (configuration not stated) 15.5%
CN(C)NC1CC(=O)N(c2ccccc2)C1=O (configuration not stated) -0.29%
CCOP(=O)(OCC)C(C)(C)NC(=O)c1cc([N+](=O)[O-])cc([N+](=O)[O-])c1 -1.13%
O=C1Nc2ccccc2C1=O 6.44%
O=C1C(O)=C(O)C(=O)c2ccccc21 9.48%
COC(=O)C1=C(SC)N(c2ccccc2)C(c2ccccc2)CC1=O (configuration not stated) 11.8%
NC(=O)C[n+]1ccc(/C=N/O)cc1 -4.29%
CCCCCCCCCCCCCCCC[n+]1ccc(C(N)=O)cc1 20.5%
CCS(=O)(=O)N1CCCC(C(=O)NCCCOC)C1 (configuration not stated) -8.48%
CC1(N(O)/C=C2\C=CC=CC2=O)CCCCC1=O (configuration not stated) -4.1%
COC(=O)CCC(=O)Nc1ccccc1C(N)=O 15.3%
COc1ccc(O)c(/C=N/NC(=S)Nc2cccc(S(=O)(=O)N(C)C)c2)c1 22.2%
CN(C)S(=O)(=O)c1cccc(NC(=S)N/N=C/c2ccc(O)c(O)c2O)c1 -0.51%
Cc1ccc(Nc2nc(N)c([N+](=O)[O-])c(NCc3ccccc3)n2)cc1 -2.58%
Nc1ccc2c(c1)C(=O)c1ccccc1C2=O 8.76%
O=C1C(=O)c2ccc(-c3ccccc3)cc2-c2ccccc21 -10.4%
CC(=O)Nc1ccc(S(=O)(=O)N2C(C)CCCC2C)cc1 (configuration not stated) 11.1%
COc1ccc(/C=N/NC(=O)Cn2nnc3ccccc32)cc1OC -6.81%
COc1cc(/C=N/NC(=O)Cn2nnc3ccccc32)ccc1O -5.12%
